Results reported in PubChem BioAssay (Tox21).
Records with an inconclusive call do not appear. The source made the active and inactive calls. Unless noted, calls come from the whole dose curve; as a rule, active = well fitted curve in the direction sought with a large enough effect in the repeat runs; inconclusive = weak or mixed curves; inactive = no such curve, though single readings can be large; an effect the other way counts as inactive or inconclusive.

What was measured:
[1] = biological target: Progesterone receptor (Homo sapiens) (UniProt P06401); assay: qHTS assay to identify small molecule agonists of the progesterone receptor (PR) signaling pathway (AID 1346784; calls by dose curve; note: nearly all actives have a fitted effect of over 30% in size)
Sequence of Progesterone receptor (Homo sapiens) (P06401 whole entry, looked up): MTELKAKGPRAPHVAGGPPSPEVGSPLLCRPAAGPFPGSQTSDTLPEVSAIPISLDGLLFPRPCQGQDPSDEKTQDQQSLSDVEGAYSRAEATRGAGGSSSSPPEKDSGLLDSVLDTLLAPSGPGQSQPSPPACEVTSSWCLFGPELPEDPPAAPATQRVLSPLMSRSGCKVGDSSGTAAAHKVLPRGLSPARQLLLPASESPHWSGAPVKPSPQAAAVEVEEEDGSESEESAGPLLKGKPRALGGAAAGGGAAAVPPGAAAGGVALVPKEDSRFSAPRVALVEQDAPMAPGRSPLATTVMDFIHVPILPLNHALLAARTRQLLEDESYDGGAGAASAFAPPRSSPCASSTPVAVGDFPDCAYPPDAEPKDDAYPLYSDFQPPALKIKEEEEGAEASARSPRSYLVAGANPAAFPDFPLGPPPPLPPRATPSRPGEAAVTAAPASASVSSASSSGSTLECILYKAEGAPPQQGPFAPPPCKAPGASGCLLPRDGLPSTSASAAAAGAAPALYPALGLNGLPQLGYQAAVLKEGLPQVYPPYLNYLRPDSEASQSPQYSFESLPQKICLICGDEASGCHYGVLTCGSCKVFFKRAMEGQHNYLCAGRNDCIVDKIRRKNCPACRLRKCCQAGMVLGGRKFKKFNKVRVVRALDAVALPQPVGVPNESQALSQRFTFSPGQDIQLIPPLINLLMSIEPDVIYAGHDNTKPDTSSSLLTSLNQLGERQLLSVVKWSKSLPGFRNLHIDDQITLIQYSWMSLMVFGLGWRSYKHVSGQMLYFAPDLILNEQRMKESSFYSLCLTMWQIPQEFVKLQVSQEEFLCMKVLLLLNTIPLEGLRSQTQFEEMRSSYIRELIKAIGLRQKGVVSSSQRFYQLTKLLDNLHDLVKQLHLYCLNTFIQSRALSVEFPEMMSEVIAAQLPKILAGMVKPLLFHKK
Procedure, shortened: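 PR-UAS-bla HEK 293T cells (beta-lactamase reporter under UAS) in 2% charcoal-stripped FBS, dosed with 23 nL compound after 6 hr, incubated 16hr at 37C. LiveBLAzer B/G FRET substrate added, fluorescence read after 2 hours.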

[2] = biological target: Progesterone receptor (Homo sapiens) (UniProt P06401); assay: qHTS assay to identify small molecule antagonists of the progesterone receptor (PR) signaling pathway (AID 1346795; active = well fitted inhibition curve with a large enough effect in the signal ratio in the repeat runs, not every such curve was filed as active; the % refers to the signal ratio)
Procedure, shortened: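 PR-UAS-bla HEK293T cells with beta-lactamase reporter under UAS control, in 2% charcoal-stripped FBS, treated with compounds plus 1 nM promegestone (R5020, final) for 16 hr at 37C. Read-out: FRET beta-lactamase substrate fluorescence after 2 hr at room temperature.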

[3] = qHTS assay to identify small molecule antagonists of the progesterone receptor (PR) signaling pathway - cell viability counter screen (AID 1346798); note: series mostly up to about 92 µM; nearly all actives have a fitted effect of over 50% in size
Procedure, shortened: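 PR-UAS-bla HEK293T cells, 3,000/well in 2% charcoal-stripped FBS medium, dosed with compounds plus R5020 agonist and incubated 16 h at 37C. Viability then measured in the same wells by CellTiter-Glo luminescence after 30 min at RT.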

[4] = qHTS assay to identify small molecule agonists of the progesterone receptor (PR) signaling pathway - cell viability counter screen (AID 1346799; calls by dose curve; note: nearly all actives have a fitted effect of over 45% in size)
Procedure, shortened: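 Counter screen in the PR-UAS-bla HEK293T wells (2% charcoal-stripped FBS, 16 h compound exposure at 37 C) after the bla read. CellTiter-Glo added, 30 min at room temperature, luminescence read as cell viability.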

[5] = qHTS assay to identify small molecule antagonists of the TGF-beta/Smad signaling pathway - cell viability counter screen (AID 1346824); note: nearly all actives have a fitted effect of over 50% in size
Procedure, shortened: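 SBE-bla HEK 293T cells, incubated overnight, then compound plus 0.25 ng/mL TGF-beta1 (stock added) for 5 hr at 37 C. Viability was read in the same wells by CellTiter-Glo luminescence after 30 min at room temperature.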

[6] = qHTS assay to identify small molecule agonists of the TGF-beta/Smad signaling pathway - cell viability counter screen (AID 1346829); note: top concentration of the series differs between compounds; nearly all actives have a fitted effect of over 45% in size
Procedure, shortened: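 In parallel with the Smad reporter read, viability of HEK 293T cells stably carrying SBE-bla is quantified by ATP luminescence following 5 hr compound treatment.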

[7] = qHTS assay to identify small molecule agonists of the TGF-beta/Smad signaling pathway (AID 1346859; active = well fitted activation curve with a large enough effect in the signal ratio in the repeat runs, not every such curve was filed as active; the % refers to the signal ratio; note: series mostly up to about 77 µM)
Procedure, shortened: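 SBE-bla HEK293T cells plated overnight, then compound exposure for 5 h at 37 C. Beta-lactamase reporter read with LiveBLAzer B/G FRET substrate after 2 h at room temperature, fluorescence at 405 nm excitation, 460/530 nm emission.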

[8] = biological target: Thyrotropin-releasing hormone receptor (Homo sapiens) (UniProt P34981); assay: qHTS assay to identify small molecule antagonists of the thyrotropin-releasing hormone receptor (TRHR) signaling pathway (AID 1346877; active = well fitted inhibition curve with a large enough effect in the repeat runs, not every such curve was filed as active; note: series mostly up to about 51 µM)
Sequence of Thyrotropin-releasing hormone receptor (Homo sapiens) (P34981 whole entry, looked up): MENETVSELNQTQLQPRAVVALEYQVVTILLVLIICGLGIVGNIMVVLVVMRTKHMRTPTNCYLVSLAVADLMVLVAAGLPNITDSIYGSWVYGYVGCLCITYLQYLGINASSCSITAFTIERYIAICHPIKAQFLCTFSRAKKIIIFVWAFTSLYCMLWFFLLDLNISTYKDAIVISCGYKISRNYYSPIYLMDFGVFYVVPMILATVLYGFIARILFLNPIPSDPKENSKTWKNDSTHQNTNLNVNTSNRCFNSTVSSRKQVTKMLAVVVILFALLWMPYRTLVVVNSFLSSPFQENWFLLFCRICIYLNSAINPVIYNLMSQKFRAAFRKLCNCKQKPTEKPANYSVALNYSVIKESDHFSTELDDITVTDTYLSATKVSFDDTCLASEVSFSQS
Procedure, shortened: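 TRHR-expressing HEK293 cells were seeded, cultured 18 h at 37 °C, then loaded with calcium dye for 2 h. Compounds were pre-incubated 5 min at room temperature before 1 nM TRH (final) was added, and kinetic fluorescence was recorded for 3 min.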

[9] = biological target: Thyrotropin-releasing hormone receptor (Homo sapiens) (UniProt P34981); assay: qHTS assay to identify small molecule agonists of the thyrotropin-releasing hormone receptor (TRHR) signaling pathway (AID 1346891; calls by dose curve; note: series mostly up to about 58 µM)
Procedure, shortened: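 HEK293 cells expressing TRHR plated 18 h at 37 C/5% CO2, calcium dye-loaded 2 h at 37 C, then compound added (agonist mode); kinetic calcium fluorescence read 3 min at 1 s intervals; 15 concentrations in triplicate.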

[10] = Human pregnane X receptor (PXR) small molecule agonists, qHTS cell viability counter screen (AID 1346977); note: nearly all actives have a fitted effect of over 50% in size
Procedure, shortened: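 PXR-Luc HepG2 cells (2,000/well, 5% charcoal-stripped FBS) preincubated 5 hr, then exposed to compounds 24 hr at 37 C. Viability read in the same wells by CellTiter-Fluor fluorescence, reagent added at 23 hr, 1 hr incubation.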

[11] = Caspase-3/7 induction in HepG2 cells by small molecules, qHTS assay (AID 1346978); note: nearly all actives have a fitted effect of over 15% in size
Procedure, shortened: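 Wild-type HepG2 cells, 2,000/well, settled 5 hr at 37 C and 5% CO2, then compound-treated for 17 hr; caspase-3/7 activity read by luminescent Caspase-Glo 3/7 after 30 min at room temperature.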

[12] = Caspase-3/7 induction in CHO-K1 cells by small molecules, qHTS cell viability counter screen (AID 1346979); note: nearly all actives have a fitted effect of over 35% in size
Procedure, shortened: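 Wild-type CHO-K1 cells (1,500/well) treated with compound after 5 h plating; after 16 h at 37C, viability read as CellTiter-Fluor fluorescence following 1 h reagent incubation, in the same wells as the caspase read.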

[13] = Caspase-3/7 induction in CHO-K1 cells by small molecules, qHTS assay (AID 1346980); note: nearly all actives have a fitted effect of over 15% in size
Procedure, shortened: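 Wild-type CHO-K1 cells exposed to compounds for 17hr at 37 C, 5% CO2. Caspase-3/7 activity then measured by Caspase-Glo 3/7 luminescence after 30min at room temperature.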

[14] = Caspase-3/7 induction in HepG2 cells by small molecules, qHTS cell viability counter screen (AID 1346981); note: series mostly up to about 92 µM; nearly all actives have a fitted effect of over 30% in size
Procedure, shortened: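 Wild-type HepG2 cells (2,000/well) were allowed to settle for 5 hr at 37 C, 5% CO2, then dosed with compounds in DMSO by pin transfer. After 16 hr at 37 C, CellTiter-Fluor was added and fluorescence read 1 hr later.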

[15] = biological target: Nuclear receptor subfamily 1 group I member 2 (Homo sapiens) (UniProt O75469); assay: Human pregnane X receptor (PXR) small molecule agonists, qHTS assay (AID 1346982); note: nearly all actives have a fitted effect of over 35% in size; note: potency is the fitted concentration of half-maximal effect
Sequence of Nuclear receptor subfamily 1 group I member 2 (Homo sapiens) (O75469 whole entry, looked up): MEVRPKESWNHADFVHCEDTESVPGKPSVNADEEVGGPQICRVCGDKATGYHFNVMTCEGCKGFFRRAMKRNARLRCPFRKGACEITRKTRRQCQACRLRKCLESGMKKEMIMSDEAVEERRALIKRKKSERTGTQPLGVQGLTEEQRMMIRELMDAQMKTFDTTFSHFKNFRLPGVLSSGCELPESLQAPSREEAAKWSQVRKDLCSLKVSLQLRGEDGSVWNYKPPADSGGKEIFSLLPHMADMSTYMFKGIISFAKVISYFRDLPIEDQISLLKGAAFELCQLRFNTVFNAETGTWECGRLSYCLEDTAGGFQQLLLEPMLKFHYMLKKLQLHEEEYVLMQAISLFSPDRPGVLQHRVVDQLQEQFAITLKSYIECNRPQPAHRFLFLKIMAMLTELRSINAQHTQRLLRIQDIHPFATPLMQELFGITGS
Procedure, shortened: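 PXR-Luc HepG2 cells (CYP3A4 promoter-driven luciferase) were seeded in medium with 5% charcoal-stripped FBS, left 5 hr at 37 C, then exposed to compounds in DMSO for 24 hr. Luminescence was read after ONE-Glo addition.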

[16] = biological target: Cytochrome P450 2D6 (Homo sapiens) (UniProt P10635); assay: Cytochrome P450 Family 2 Subfamily D Member 6 (CYP2D6) small molecule antagonists: luciferase reporter qHTS assay (AID 1671196); note: series mostly up to about 120 µM; nearly all actives have a fitted effect of over 50% in size
Sequence of Cytochrome P450 2D6 (Homo sapiens) (P10635 whole entry, looked up): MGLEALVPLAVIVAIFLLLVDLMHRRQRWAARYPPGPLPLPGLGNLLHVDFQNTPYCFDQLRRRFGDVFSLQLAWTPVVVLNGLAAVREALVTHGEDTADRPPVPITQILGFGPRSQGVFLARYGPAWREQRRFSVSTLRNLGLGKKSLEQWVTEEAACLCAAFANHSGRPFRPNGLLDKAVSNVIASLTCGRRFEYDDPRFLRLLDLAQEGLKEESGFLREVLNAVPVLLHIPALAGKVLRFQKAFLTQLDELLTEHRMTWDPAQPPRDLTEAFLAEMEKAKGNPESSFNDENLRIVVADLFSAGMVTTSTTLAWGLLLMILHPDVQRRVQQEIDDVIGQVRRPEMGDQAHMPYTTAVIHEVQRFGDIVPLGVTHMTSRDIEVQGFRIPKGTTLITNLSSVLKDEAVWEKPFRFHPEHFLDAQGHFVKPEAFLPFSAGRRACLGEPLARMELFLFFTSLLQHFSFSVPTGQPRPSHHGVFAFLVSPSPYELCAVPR
Procedure, shortened: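 CYP2D6 enzyme–substrate mix was held with compound for 10 min at room temperature, then NADPH regeneration solution was added and the reaction ran 1 h at room temperature. Luciferin product was detected by luminescence after 20 min with detection reagent.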

[17] = biological target: Cytochrome P450 2C19 (Homo sapiens) (UniProt P33261); assay: Cytochrome P450 Family 2 Subfamily C Member 19 (CYP2C19) small molecule antagonists: luciferase reporter qHTS assay (AID 1671197); note: series mostly up to about 120 µM; nearly all actives have a fitted effect of over 65% in size
Sequence of Cytochrome P450 2C19 (Homo sapiens) (P33261 whole entry, looked up): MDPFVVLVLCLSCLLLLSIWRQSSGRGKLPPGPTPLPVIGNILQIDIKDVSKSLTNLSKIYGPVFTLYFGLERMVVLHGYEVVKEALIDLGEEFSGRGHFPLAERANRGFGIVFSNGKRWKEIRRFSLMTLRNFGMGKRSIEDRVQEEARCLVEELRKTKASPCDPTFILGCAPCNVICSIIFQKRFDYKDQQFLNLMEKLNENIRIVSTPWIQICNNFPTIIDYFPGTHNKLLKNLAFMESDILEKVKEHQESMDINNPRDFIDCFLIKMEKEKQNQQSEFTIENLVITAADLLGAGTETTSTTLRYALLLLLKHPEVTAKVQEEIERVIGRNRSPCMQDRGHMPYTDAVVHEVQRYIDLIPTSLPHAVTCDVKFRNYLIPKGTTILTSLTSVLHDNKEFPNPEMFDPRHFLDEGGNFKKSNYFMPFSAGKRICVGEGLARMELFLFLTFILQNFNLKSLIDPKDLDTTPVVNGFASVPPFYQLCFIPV
Procedure, shortened: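 Compounds were tested on CYP2C19 activity via proluciferin conversion to luciferin. The 37C, 1 h reaction followed NADPH addition; detection reagent stopped it.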

[18] = biological target: Cytochrome P450 2C9 (Homo sapiens) (UniProt P11712); assay: Cytochrome P450 Family 2 Subfamily C Member 9 (CYP2C9) small molecule antagonists: luciferase reporter qHTS assay (AID 1671198)
Sequence of Cytochrome P450 2C9 (Homo sapiens) (P11712 whole entry, looked up): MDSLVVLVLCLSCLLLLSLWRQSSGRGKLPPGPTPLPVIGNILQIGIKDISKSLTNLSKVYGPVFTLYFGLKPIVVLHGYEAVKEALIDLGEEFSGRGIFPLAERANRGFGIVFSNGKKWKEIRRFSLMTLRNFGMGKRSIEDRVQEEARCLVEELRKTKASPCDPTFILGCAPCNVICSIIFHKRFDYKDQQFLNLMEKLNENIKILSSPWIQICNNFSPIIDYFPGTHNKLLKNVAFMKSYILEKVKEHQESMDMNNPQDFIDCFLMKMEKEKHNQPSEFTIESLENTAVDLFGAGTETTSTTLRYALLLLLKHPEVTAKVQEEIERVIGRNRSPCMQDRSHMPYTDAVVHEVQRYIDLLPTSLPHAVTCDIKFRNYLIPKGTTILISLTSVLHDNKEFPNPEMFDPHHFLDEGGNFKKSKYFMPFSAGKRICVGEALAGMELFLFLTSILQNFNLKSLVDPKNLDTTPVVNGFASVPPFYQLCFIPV
Procedure, shortened: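 P450-Glo proluciferin substrate with CYP2C9 enzyme; 10 min RT preincubation, then NADPH regeneration 1 h at 37C; luciferin detection reagent 20 min RT, luminescence in relative luminescence units.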
% is set by controls: 0 for no effect and ±100 for the full control effect.

CCOCN(C(=O)CS(=O)(=O)O)c1c(C)cccc1CC
inactive: outcome [1] | Potency [2] | Potency [3] | Potency [4] | Potency [5] | Potency [6] | Potency [7] | Potency [8] | Potency [9] | Potency [10] | Potency [11] | Potency [12] | Potency [13] | Potency [14] | Potency [15]

CC(=O)OC1CCCCC1
inactive: outcome [1] | Potency [2] | Potency [3] | Potency [4] | Potency [5] | Potency [6] | Potency [7] | Potency [8] | Potency [9] | Potency [10] | Potency [11] | Potency [12] | Potency [13] | Potency [15] | Potency [16] | Potency [17] | Potency [18]

O=C1OC(=O)c2cccc3cccc1c23
inactive: outcome [1] | Potency [2] | Potency [3] | Potency [4] | Potency [5] | Potency [6] | Potency [7] | Potency [8] | Potency [9] | Potency [10] | Potency [11] | Potency [12] | Potency [13] | Potency [14] | Potency [16] | Potency [17] | Potency [18]
active: Potency [15] 19.5 µM

Cc1cncc(C)c1
inactive: outcome [1] | Potency [2] | Potency [3] | Potency [4] | Potency [5] | Potency [6] | Potency [7] | Potency [8] | Potency [9] | Potency [10] | Potency [11] | Potency [12] | Potency [13] | Potency [14] | Potency [15] | Potency [16] | Potency [17] | Potency [18]

CCCCCCS
inactive: outcome [1] | Potency [2] | Potency [3] | Potency [4] | Potency [5] | Potency [6] | Potency [7] | Potency [8] | Potency [9] | Potency [10] | Potency [11] | Potency [12] | Potency [13] | Potency [14] | Potency [17] | Potency [18]

CCOC(=O)COc1ccc(C)cc1
inactive: outcome [1] | Potency [2] | Potency [3] | Potency [4] | Potency [5] | Potency [6] | Potency [7] | Potency [8] | Potency [9] | Potency [10] | Potency [11] | Potency [12] | Potency [13] | Potency [14] | Potency [15] | Potency [16] | Potency [17]

CN1CN(C)CN(C)C1
inactive: outcome [1] | Potency [2] | Potency [3] | Potency [4] | Potency [5] | Potency [6] | Potency [7] | Potency [8] | Potency [9] | Potency [10] | Potency [11] | Potency [12] | Potency [13] | Potency [15] | Potency [16] | Potency [18]

C=CC(=C)CC/C=C(\C)CCC=C(C)C
inactive: activation [1] 0.395% [at 19 µM] | activity change, negative = inhibition [2] -8.93% [at 18.9 µM] | activity change, negative = cytotoxicity [3] -3.03% [at 18.9 µM] | activity change, negative = cytotoxicity [4] 7.16% [at 19 µM] | viability change, negative = cytotoxic [5] 6.24% [at 15.8 µM] | activity change, negative = cytotoxicity [6] 1.59% [at 15.8 µM] | activation [7] -1.49% [at 15.8 µM] | activity, negative = inhibition [8] -4.91% [at 10.5 µM] | activation [9] 0.335% [at 11.8 µM] | activity change, negative = cytotoxicity [10] 6.03% [at 19 µM] | caspase activation [11] 0.847% [at 19 µM] | activity change, negative = cytotoxicity [12] -0.798% [at 19 µM] | caspase-3/7 activation [13] 0.541% [at 19 µM] | activity change, negative = cytotoxicity [14] -2.86% [at 19 µM] | activation [15] 8.17% [at 19 µM] | activity change, negative = inhibition [16] -7.39% [at 23.6 µM]
